Compound activity as filed in PubChem.
Tau ThT inhib: qHTS for Inhibitors of Tau Fibril Formation, Thioflavin T Binding; actives 2.1% (n = 270,000); Potency, µM (top dose mostly 57.4 µM), most hits filed as inhibitors; recombinant tau K18 P301L, heparin-induced fibrillization, ThT fluorescence; AID 1460, 2008; further: nearly all actives have a fitted effect of over 55% in size
Target sequence (P10636 561-689 P618L limits assumed): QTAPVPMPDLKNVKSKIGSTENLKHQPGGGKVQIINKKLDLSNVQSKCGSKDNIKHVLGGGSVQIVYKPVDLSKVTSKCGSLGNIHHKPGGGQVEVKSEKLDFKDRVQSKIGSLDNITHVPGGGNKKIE
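Aggregation was driven by heparin (20 uM final) acting on recombinant tau […] bearing P301L in 100 mM sodium acetate pH 7; fibrils were detected with Thioflavin T.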
Tau fluor counter: Counterscreen qHTS for Inhibitors of Tau Fibril Formation, Fluorescence Polarization; tau K18 P301L (four-repeat tau fragment) Alexa594 fluorescence, heparin fibrillization; Potency, µM (series often up to 57.7 µM); actives 0.93% (n = 280,000); further: nearly all actives have a fitted effect of over 55% in size
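Human K18 P301L tau (15 uM unlabeled plus 0.24 uM Alexa 594-labeled, final) in 100 mM sodium acetate pH 7 was mixed with compound and 20 uM heparin and incubated 6 hr at 37 C.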
HPGD block: qHTS Assay for Inhibitors of HPGD (15-Hydroxyprostaglandin Dehydrogenase); Potency, µM, hits mostly inhibitors; purified HPGD, NADH fluorescence kinetic, PGE2 substrate; actives 4.3% (n = 150,000); 15-hydroxyprostaglandin dehydrogenase [NAD(+)] (Homo sapiens), P15428; active means well fitted inhibition curve with a large enough effect, not every such curve was filed as active; inconclusive means small, poorly fitted or top-dose-only effect, or another doubt; inactive means no such curve, though single readings can be large or run the other way
Target sequence (P15428 whole entry, looked up): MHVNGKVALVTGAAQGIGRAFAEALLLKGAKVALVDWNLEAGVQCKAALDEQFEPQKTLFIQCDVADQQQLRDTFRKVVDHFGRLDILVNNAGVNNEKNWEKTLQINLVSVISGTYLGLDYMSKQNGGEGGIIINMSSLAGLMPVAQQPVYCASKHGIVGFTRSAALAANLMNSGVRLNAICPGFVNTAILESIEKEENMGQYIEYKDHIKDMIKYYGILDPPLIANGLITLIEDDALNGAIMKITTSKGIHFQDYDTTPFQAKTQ
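20 nM HPGD preincubated 15 min at room temperature with compound in 50 mM Tris-HCl pH 8, 0.01% Tween 20. Started with 1 mM NAD+ and 30 uM prostaglandin E2; NADH fluorescence (360/450 nm) read 5 times over 30-s intervals, last minus first.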
ALDH1A1 block: qHTS Assay for Inhibitors of Aldehyde Dehydrogenase 1 (ALDH1A1); Aldehyde dehydrogenase 1A1 (Homo sapiens), P00352; Purified ALDH1A1, NADH fluorescence, propionaldehyde substrate; Potency, µM (titrated, usually from 75.3 µM), hits mostly inhibitors; actives 7.3% (n = 220,000); AID 1030, 2008; active means well fitted inhibition curve with a large enough effect, not every such curve was filed as active; inconclusive means small, poorly fitted or top-dose-only effect, or another doubt; inactive means no such curve, though single readings can be large or run the other way
NPSR antagonist: qHTS Assay for Antagonists of the Neuropeptide S Receptor: cAMP Signal Transduction | Potency, µM (highest dose often 38.3 µM), most hits filed as inhibitors | CHO-NPSR cells, cAMP TR-FRET, antagonist mode | AID 1461, 2008 | actives 1% (n = 220,000) | Q6W5P4; further: nearly all actives have a fitted effect of over 50% in size
Tau FP inhib: qHTS for Inhibitors of Tau Fibril Formation, Fluorescence Polarization | Microtubule-associated protein tau (Homo sapiens), P10636 | K18 P301L tau heparin fibrillization, Alexa594 FP, 6 h | Potency, µM (highest dose often 57.7 µM), most hits filed as inhibitors | actives 0.39% (n = 280,000); further: nearly all actives have a fitted effect of over 55% in size
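Human K18 P301L fragment (15 uM unlabeled plus 0.24 uM Alexa 594-labeled) in 100 mM sodium acetate pH 7 with compound, aggregation induced by 20 uM heparin for 6 hr at 37 C. ThT (30 uM) added for 1 hr, then Alexa 594 FP read.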
Each line names hits and unclear results; the compound was inactive in the other large screens; [ ] = remark or other dose. An excerpt weighted towards active compounds, which were near 9.5% of everything screened. Unless noted, the call rests on the fitted dose curve; in most records, active means well fitted curve in the direction sought with a large enough effect; inconclusive means small, poorly fitted or top-dose-only effect, or another doubt; inactive means no such curve, though single readings can be large; an effect the other way counts as inactive or inconclusive.

COc1ccc(N2CCN(C(=O)CNS(=O)(=O)c3ccc(C)cc3)CC2)cc1	none (no result: HPGD block)
CN(C1=C(NC(=O)c2ccccc2)C(=O)c2ccccc2C1=O)C1CCS(=O)(=O)C1 (stereo not given)	Tau ThT inhib 14µM, ALDH1A1 block inconclusive, NPSR antagonist inconclusive, Tau FP inhib inconclusive
COc1ccc(NC(=O)c2sc3nc4n(c(=O)c3c2C)CCC4)cc1Cl	Tau ThT inhib inconclusive (no result: HPGD block, ALDH1A1 block, NPSR antagonist)
Oc1ccc(CNc2ccccc2)c2cccnc12	Tau ThT inhib inconclusive, ALDH1A1 block 10µM
CCN(CC)S(=O)(=O)c1cccc(NC(=O)Nc2cccc(C(F)(F)F)c2)c1	Tau fluor counter inconclusive, NPSR antagonist 10µM, Tau FP inhib 7.94µM
Cn1c(=O)c2c(SCc3c(F)cccc3Cl)nc(CC(C)(C)C)nc2n(C)c1=O	NPSR antagonist 10µM
CCCCC(=O)N1CCCC(C(=O)OCC)C1 (stereo not given)	none
Cc1ccc(S(=O)(=O)NCCc2cn3ccsc3n2)cc1	none (no result: HPGD block, ALDH1A1 block, NPSR antagonist)
CC1=NN(c2ccc(Br)cc2)C(=O)/C1=C/c1cccs1	Tau ThT inhib inconclusive, Tau fluor counter inconclusive, HPGD block 14µM, ALDH1A1 block 2.2µM
Cc1cc(=O)[nH]c2nnc(SCc3ccc(F)cc3)n12	none (no result: HPGD block, ALDH1A1 block, NPSR antagonist)
COc1cc(Cn2c(=O)oc3ccc(C)cc32)ccc1OC(C)C	none
Cn1cccc1-c1nc2ccc(NC(=O)c3cccs3)cc2[nH]1	Tau ThT inhib 11µM, Tau fluor counter inconclusive
CC(=O)c1cccc(NC(=O)c2cnn3ccccc23)c1	none
O=C(c1cc(-c2ccco2)on1)N1CCc2ccccc2C1	Tau ThT inhib inconclusive, HPGD block 11µM, ALDH1A1 block 7.9µM, NPSR antagonist inconclusive
Cc1ccc(NS(=O)(=O)c2ccc(NC(=O)N3CCCC3)cc2)cc1C	none (no result: HPGD block, ALDH1A1 block, NPSR antagonist)
C(=Nc1ccc(Nc2ccccc2)cc1)c1ccc2ccccc2c1	Tau ThT inhib 7.9µM, Tau fluor counter 8.9µM[quencher], ALDH1A1 block inconclusive, Tau FP inhib inconclusive
O=C(CCl)Nc1ccc(-c2ccccc2)cc1	ALDH1A1 block 0.25µM (no result: HPGD block)
CC(C)C[C@@H](CC(=O)N[C@H](CC(=O)N[C@@H]1CCNC[C@H]1C(=O)N[C@H](CC(=O)N[C@@H](CCC(=O)O)CC(=O)O)Cc1ccccc1)C(C)C)NC(=O)[C@@H]1CNCC[C@H]1N	none (no result: NPSR antagonist)
CCOc1cc(/C=C2\C(=O)N(c3nc(-c4ccc(Br)cc4)cs3)N=C2c2ccccc2)ccc1O	Tau ThT inhib 11µM, Tau fluor counter inconclusive, HPGD block inconclusive, ALDH1A1 block inconclusive, NPSR antagonist 10µM, Tau FP inhib inconclusive
CC(=O)Nc1cccc(NC(=O)CSc2nnnn2C)c1	none
O=C(Nc1cc(Sc2nc3ccccc3s2)cc([N+](=O)[O-])c1)c1ccccc1	Tau fluor counter 4µM[quencher]
Fc1ccc(CNc2nc(-c3ccc(Cl)cc3)cc(C(F)(F)F)n2)cc1	Tau FP inhib inconclusive (no result: HPGD block, ALDH1A1 block, NPSR antagonist)
CNC(=O)CSc1nnc(-c2ccccn2)n1Cc1ccco1	none (no result: HPGD block)
C=COCC1CN2C(CCC(C)C2c2ccc(Br)cc2)C(=O)O1 (stereo not given)	none (no result: HPGD block, NPSR antagonist)
Cc1ccc(NC(=O)c2sc3nc(C)nc(N4CCN(c5ccccn5)CC4)c3c2C)c(C)c1	NPSR antagonist 13µM (no result: HPGD block)
COc1ccc(Nc2c(-c3ccc(C)cc3)nc3cnccn23)cc1	Tau fluor counter inconclusive (no result: HPGD block)
COc1ccc(C2C(C(=O)N3CCC(C)CC3)c3ccccc3C(=O)N2C)cc1 (stereo not given)	none
Cn1nnnc1SCC1=C(C(=O)O)N2C(=O)C(NC(=O)C3CC3c3ccccc3)C2SC1 (stereo not given)	Tau ThT inhib inconclusive, ALDH1A1 block 10µM, Tau FP inhib inconclusive (no result: HPGD block)
